In PubChem BioAssay AID2566 (National Center for Advancing Translational Sciences (NCATS), 2010):
Values joined by “and” are separate entries in the source; they are usually repeats but may differ in a detail not shown here. Equal values may be shown once. Inconclusive results are not listed. Active and inactive are the calls of the source.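 Rule for the calls: active = compound that pushes labeled neuropeptide S off its receptor in a binding test; inconclusive = all other tested compounds; inactive = none, nothing was called inactive.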

Molecular target: Neuropeptide S receptor (Homo sapiens) (UniProt Q6W5P4)
Sequence (Q6W5P4 whole entry, looked up): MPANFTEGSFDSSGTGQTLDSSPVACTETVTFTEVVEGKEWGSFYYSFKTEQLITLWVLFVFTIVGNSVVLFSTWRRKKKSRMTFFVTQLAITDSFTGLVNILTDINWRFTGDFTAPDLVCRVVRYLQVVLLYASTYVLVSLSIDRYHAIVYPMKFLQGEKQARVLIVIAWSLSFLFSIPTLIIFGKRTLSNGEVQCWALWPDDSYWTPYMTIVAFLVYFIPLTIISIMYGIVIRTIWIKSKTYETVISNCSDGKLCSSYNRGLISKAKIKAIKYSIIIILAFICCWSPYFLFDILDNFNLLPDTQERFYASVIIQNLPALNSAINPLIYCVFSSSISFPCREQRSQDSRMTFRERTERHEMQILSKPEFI
Assay: Confirmation Concentration-Response Assay for Antagonists of the Neuropeptide S Receptor: Radioligand Displacement, SAR for Probe
Settings: CHO-hNPSR, [125I]Y10-NPS displacement, 1.5 h
Text: NIH Chemical Genomics Center [NCGC] NIH Molecular Libraries Probe Production centers Network [MLPCN] MLPCN Grant: X01-DA026210-01 Assay Submitter (PI): Heilig, Markus Alexander NCGC Assay Overview: Neuropeptide S receptor (NPSR), previously known as GPR154, is a recently de-orphanized G protein coupled receptor. Its endogenous ligand is the 20 amino acids peptide Neuropeptide S (NPS). […] NPS and its receptor are found in various tissues. Specifically they are highly expressed in brain areas that have been implicated in modulation of arousal, stress and anxiety. Central administration of NPS in mice produces an unusual profile of activity by inducing wakefulness and arousal, while at the same time suppressing anxiety. Therefore, NPSR may represent a novel drug target for the treatment of sleep and anxiety disorders. As one method of confirming the specific activity of compounds active in the primary screen (AID 1461), we developed an assay to measure the displacement of radio-labeled native ligand, NPS, from its receptor in vitro.
The assay was carried out as described (Xu et al. (2004) Neuron, 43: 487-497) with minor modification. Y10-NPS labeled with 125I was bought from NEN Perkin Elmer (Boston, MA). CHO cells stably expressing human NPSR were seeded into 24-well plates and cultured until reaching 90-95% confluency. Cells were washed with 1ml PBS once and then incubated with radioligand with or without compounds or in DMEM medium containing 0.1% bovine serum albumin at 20C for 1.5 hr. Increasing concentrations of compounds or unlabeled human NPS were used to compete with 0.15 nM [125I] Y10-NPS. Nonspecific binding was determined in the presence of 1 uM unlabeled human NPS. Cells were washed twice with cold PBS and lysed with 1 N NaOH. Bound radioactivity was counted in a liquid scintillation counter.

## COc1ccc(C2c3c(ncn(CCN4CCOCC4)c3=N)Oc3ccc4ccccc4c32)cc1OC (centres undefined)
  Potency: 256 nM (active) and 190 nM (active)

## O=C1OC(c2ccccc2)(c2ccccc2)N2CCN(C(=O)NCc3ccc(F)cc3)CC12 (centres undefined)
  Potency: 5.93 nM (active)

## CCC(C)(CCN1CCOCC1)N(Cc1cc2ccccc2n(C)c1=O)C(=O)C1CCCCC1 (centres undefined)
  Potency: 6.54 nM (active)

## CCOC(=O)C1CCCN(c2ncnc3c2oc2ccccc23)C1 (centres undefined)
  Potency: 26400 nM (active)

## COc1cccc(C2c3c(ncn(-c4ccccc4)c3=N)Oc3ccc4ccccc4c32)c1 (centres undefined)
  Potency: 266 nM (active)

## N#CC1=C(NC=NCc2ccccc2)Oc2ccc3ccccc3c2C1c1ccccc1 (centres undefined)
  Potency: 322 nM (active)

## COc1cccc(C2c3c(ncn(CCN4CCOCC4)c3=N)Oc3ccc4ccccc4c32)c1 (centres undefined)
  Potency: 439 nM (active)

## N=c1c2c(ccn1-c1ccccc1)Oc1ccc3ccccc3c1C2c1ccccc1 (centres undefined)
  Potency: 367 nM (active)

## CCOC(=O)CC(=O)Nc1ncnc2c1C(c1ccccc1)c1c(ccc3ccccc13)O2 (centres undefined)
  Potency: 616 nM (active)
